Experimental data: PubChem BioAssay AID743169 (National Center for Advancing Translational Sciences (NCATS), 2013)
Activity calls are given as the source filed them. Calls come from the whole dose curve; as a rule, active = well fitted curve in the direction sought with a large enough effect; inactive = no such curve, though single readings can be large or run the other way.

target: L-lactate dehydrogenase A chain (human) (UniProt V9HWB9); experiment: Extended Characterization of HPGD Inhibitors: Counterscreen Against LDHA; conditions: LDHA enzyme, diaphorase/resazurin coupled fluorescence; series mostly up to 57.1 µM
Description: The central role of HPGD is to inactivate prostaglandins such as prostaglandin E2 (PGE2) or prostaglandin D2 (PGD2). These prostaglandins are involved in a number of processes, including inflammation, differentiation, and cellular signaling, which makes HPGD an important target for pharmacological intervention. A number of prostaglandins of particular biological interest have been identified as substrates of HPGD. […] Over-production of PGE2 has been reported to promote tumor-associated neovascularization, cell proliferation, and tumor growth. […] In order to further characterize the compounds, we ran them against an LDHA counterscreen. LDHA converts pyruvate to lactate while regenerating NAD+ from NADH. LDHA enzymatic activity is then coupled to the activity of diaphorase, which reversibly catalyzes the reaction of […] while simultaneously reducing resazurin to the fluorescent resorufin. This change in fluorescence signal (excitation 544 nm; emission, 590 nm) was monitored using the ViewLux CCD imager (Perkin Elmer). Data were normalized against no enzyme control wells and no compound control wells. NIH Chemical Genomics Center [NCGC] NIH Molecular Libraries Probe Centers Network [MLPCN] MLPCN Grant: MH084681 Assay Submitter (PI): Structural Genomics Consortium
3 uL of LDHA enzyme in assay buffer are added to plate before 23 nL of compound/control are pinned into the solution. After a 15 min incubation, 1 uL of NADH (60 uM final) and sodium pyruvate (160 uM final) are added, incubated at 8 min at RT before another 1 uL of Diaphorase / Resazurin is added. The plate is read on the ViewLux after a 10 min RT incubation

Row | Compound | outcome
1 | O=C(c1ccc2c(c1)ncn2-c1cccc(Cl)c1)N1CCCCC1 | inactive
2 | Cc1cc(-c2nnc3n2CCCCC3)c(C)n1-c1ccc(Cl)c(Cl)c1 | inactive
3 | Cc1ccc(-n2c(C)cc(-c3nnc4n3CCCCC4)c2C)cc1 | inactive
4 | Cc1cc(-c2nnc3n2CCCCC3)c(C)n1-c1cccc(C#N)c1 | inactive
5 | COc1ccc(-n2cnc3cc(C(=O)N4CCCCC4)ccc32)cc1 | inactive
6 | Cc1cc(-c2nnc3n2CCCCC3)c(C)n1-c1cccc(Cl)c1 | inactive
7 | Cc1cc(-c2nnc3n2CCCCC3)c(C)n1-c1cccc(C(F)(F)F)c1 | inactive
8 | O=C(c1ccc2c(c1)ncn2-c1cccc(C(F)(F)F)c1)N1CCCCC1 | inactive
9 | Cc1cccc(-n2cnc3cc(C(=O)N4CCCC(C)(C)C4)ccc32)c1 | inactive
10 | Cc1cccc(-n2cnc3cc(C(=O)N4CCCC(C(F)(F)F)C4)ccc32)c1 (stereo not given) | inactive
